Screen size: about 2,000 compounds; about 110 (5.5%) showed an effect of 50% or more. Only a selection was taken, and strong results are over-represented in it overall.
Molecular target: Genome polyprotein (dengue virus type 2) (UniProt P29990)

With Cc1cnc(NC(=O)C2CCN(c3ccc(C=O)cc3)CC2)c([N+](=O)[O-])c1 the inhibition (Thailand/16681/1984, Concentration 25.0 uM, Number of replicates 1.0) was 14.4%.

With Cc1cc(CO)c2cccc(Cc3cccc(NC(=O)Cc4c[nH]c5ccccc45)c3)c2n1 the inhibition (Thailand/16681/1984, Concentration 49.95 uM, Number of replicates 2.0, Standard deviation 0.8412168519630298 %) was -0.469% and the inhibition (Thailand/16681/1984, Concentration 99.9 uM, Number of replicates 2.0, Standard deviation 1.20193607081355 %) was 3.26%.

Cc1cc(CO)c2cccc(Cc3ccccc3NC(=O)C[C@H]3CCCN3)c2n1 showed an inhibition (Thailand/16681/1984, Concentration 49.95 uM, Number of replicates 2.0, Standard deviation 2.3110961437297597 %) of -1.74% and an inhibition (Thailand/16681/1984, Concentration 99.9 uM, Number of replicates 1.0) of -1.01%.

Molecule Cc1cnccc1NC(=O)c1cncc(S(C)(=O)=O)c1 has an inhibition (Thailand/16681/1984, Concentration 49.5 uM, Number of replicates 2.0, Standard deviation 0.09362930826064811 %) of 1.61%, an inhibition (Thailand/16681/1984, Concentration 99.01 uM, Number of replicates 2.0, Standard deviation 0.10343333957385824 %) of 2.02% and an inhibition (Thailand/16681/1984, Concentration 198.0 uM, Number of replicates 2.0, Standard deviation 0.39657621920361824 %) of 2.99%.

For COc1cc(CC(=O)NCc2cccnc2)nc(N2CCNCC2)n1, the inhibition (Thailand/16681/1984, Concentration 49.5 uM, Number of replicates 2.0, Standard deviation 1.473545535483215 %) was -5.12%, the inhibition (Thailand/16681/1984, Concentration 99.01 uM, Number of replicates 2.0, Standard deviation 1.7989399422367844 %) was -4.77% and the inhibition (Thailand/16681/1984, Concentration 198.0 uM, Number of replicates 2.0, Standard deviation 1.3802101593440819 %) was -3.61%.

CNC(=O)c1cnncc1NS(=O)(=O)c1ccc(Oc2ccccc2Cl)cc1 gave an inhibition (Thailand/16681/1984, Concentration 49.5 uM, Number of replicates 2.0, Standard deviation 2.9688082409176766 %) of 2.22%, an inhibition (Thailand/16681/1984, Concentration 99.01 uM, Number of replicates 2.0, Standard deviation 2.2862743420867915 %) of 7.71% and an inhibition (Thailand/16681/1984, Concentration 198.0 uM, Number of replicates 2.0, Standard deviation 2.701916446857586 %) of 19.5%.

Work on CNC(=O)c1cc(Cl)ccc1NS(=O)(=O)c1ccc(Oc2ccccc2Cl)cc1 yielded an inhibition (Thailand/16681/1984, Concentration 49.5 uM, Number of replicates 2.0, Standard deviation 2.214504665393713 %) of 57.1%, an inhibition (Thailand/16681/1984, Concentration 99.01 uM, Number of replicates 2.0, Standard deviation 0.44410505168195935 %) of 89.7% and an inhibition (Thailand/16681/1984, Concentration 198.0 uM, Number of replicates 2.0, Standard deviation 0.048202507704939286 %) of 89.7%.

For O=C(NCc1ccccc1)c1cc(O)ccc1NS(=O)(=O)c1ccc(Oc2ccccc2Cl)cc1, the inhibition (Thailand/16681/1984, Concentration 49.5 uM, Number of replicates 2.0, Standard deviation 0.5844803568567073 %) was 33.5%, the inhibition (Thailand/16681/1984, Concentration 99.01 uM, Number of replicates 2.0, Standard deviation 0.18145668135528656 %) was 55.3% and the inhibition (Thailand/16681/1984, Concentration 198.0 uM, Number of replicates 2.0, Standard deviation 0.23302823954279267 %) was 60.6%.

With O=C(O)c1cc(Cl)ccc1NS(=O)(=O)c1ccc(Br)cc1 the inhibition (Thailand/16681/1984, Concentration 49.5 uM, Number of replicates 2.0, Standard deviation 1.3795853744617563 %) was 7.98%, the inhibition (Thailand/16681/1984, Concentration 99.01 uM, Number of replicates 2.0, Standard deviation 2.3616490916140984 %) was 19.6% and the inhibition (Thailand/16681/1984, Concentration 198.0 uM, Number of replicates 2.0, Standard deviation 0.9946440456706616 %) was 67%.

For O=C(O)c1cc(Cl)ccc1NS(=O)(=O)c1ccc(Oc2ccccc2Cl)cc1, the inhibition (Thailand/16681/1984, Concentration 49.5 uM, Number of replicates 2.0, Standard deviation 0.09788858447746204 %) was 95.7%, the inhibition (Thailand/16681/1984, Concentration 99.01 uM, Number of replicates 2.0, Standard deviation 0.14802782416517393 %) was 94.6% and the inhibition (Thailand/16681/1984, Concentration 198.0 uM, Number of replicates 2.0, Standard deviation 0.06255266668592849 %) was 91.9%.

CNC(=O)c1cc(OC)ccc1NS(=O)(=O)c1ccc(Oc2ccccc2Cl)cc1 gave an inhibition (Thailand/16681/1984, Concentration 49.5 uM, Number of replicates 2.0, Standard deviation 1.018543331825067 %) of 7.08%, an inhibition (Thailand/16681/1984, Concentration 99.01 uM, Number of replicates 2.0, Standard deviation 0.3266212172200244 %) of 15.5% and an inhibition (Thailand/16681/1984, Concentration 198.0 uM, Number of replicates 2.0, Standard deviation 0.9287695329724984 %) of 21.9%.

Work on CNC(=O)c1cc(Cl)cc(C)c1NS(=O)(=O)c1ccc(Oc2ccccc2Cl)cc1 yielded an inhibition (Thailand/16681/1984, Concentration 49.5 uM, Number of replicates 2.0, Standard deviation 1.9936078061389018 %) of -4.39%, an inhibition (Thailand/16681/1984, Concentration 99.01 uM, Number of replicates 2.0, Standard deviation 1.8430300976388188 %) of -5.53% and an inhibition (Thailand/16681/1984, Concentration 198.0 uM, Number of replicates 2.0, Standard deviation 2.010624849106266 %) of -7.09%.

CNC(=O)c1cc(Cl)ccc1NS(=O)(=O)c1ccc(OC)cc1 showed an inhibition (Thailand/16681/1984, Concentration 49.5 uM, Number of replicates 2.0, Standard deviation 1.598704816821166 %) of -9.51%.

Work on CNS(=O)(=O)c1ccc(Oc2ccccc2Cl)cc1 yielded an inhibition (Thailand/16681/1984, Concentration 49.5 uM, Number of replicates 2.0, Standard deviation 2.6119045762628477 %) of -1.72%, an inhibition (Thailand/16681/1984, Concentration 99.01 uM, Number of replicates 2.0, Standard deviation 1.5233102161282106 %) of -0.429% and an inhibition (Thailand/16681/1984, Concentration 198.0 uM, Number of replicates 2.0, Standard deviation 1.4243001461587221 %) of 1.7%.

For CNC(=O)c1cc(Cl)ccc1NS(=O)(=O)c1ccc(NS(C)(=O)=O)cc1, the inhibition (Thailand/16681/1984, Concentration 49.5 uM, Number of replicates 2.0, Standard deviation 0.6295365180266114 %) was 1.5%, the inhibition (Thailand/16681/1984, Concentration 99.01 uM, Number of replicates 2.0, Standard deviation 0.4200098669756753 %) was 3.13% and the inhibition (Thailand/16681/1984, Concentration 198.0 uM, Number of replicates 2.0, Standard deviation 0.4807630318175827 %) was 6.02%.

O=S(=O)(Nc1ccc(Cl)cc1)c1ccc(Oc2ccccc2Cl)cc1 was tested, and the inhibition (Thailand/16681/1984, Concentration 49.5 uM, Number of replicates 2.0, Standard deviation 0.04775136783847868 %) was 12.2%, the inhibition (Thailand/16681/1984, Concentration 99.01 uM, Number of replicates 2.0, Standard deviation 0.32853232391890236 %) was 22.7% and the inhibition (Thailand/16681/1984, Concentration 198.0 uM, Number of replicates 2.0, Standard deviation 1.060565762839157 %) was 44.5%.

Molecule Cc1cc(CO)c2cccc(Cc3ccccc3C(=O)N[C@@H](CCCN)C(=O)O)c2n1 has an inhibition (Thailand/16681/1984, Concentration 49.95 uM, Number of replicates 2.0, Standard deviation 1.450239339781055 %) of -9.67% and an inhibition (Thailand/16681/1984, Concentration 99.9 uM, Number of replicates 2.0, Standard deviation 1.946109361538337 %) of 0.782%.

CCOC(=O)c1cc(CNCc2nnc3ccccn23)[nH]n1 was tested, and the inhibition (Thailand/16681/1984, Concentration 49.5 uM, Number of replicates 2.0, Standard deviation 0.017813955579008514 %) was 6.64%, the inhibition (Thailand/16681/1984, Concentration 99.01 uM, Number of replicates 2.0, Standard deviation 0.5926797733534107 %) was 7.63% and the inhibition (Thailand/16681/1984, Concentration 198.0 uM, Number of replicates 2.0, Standard deviation 1.0587355780894199 %) was 6.43%.

In the case of Cc1cc(CO)c2cccc(CC(=O)N[C@H](Cc3c[nH]cn3)C(=O)O)c2n1, the inhibition (Thailand/16681/1984, Concentration 49.95 uM, Number of replicates 2.0, Standard deviation 0.5871204354474296 %) is reported as 9.25% and the inhibition (Thailand/16681/1984, Concentration 99.9 uM, Number of replicates 2.0, Standard deviation 0.6044303147182479 %) is reported as 24.8%.

— ChEMBL document CHEMBL5606460, “ASAP - DENV-2 NS2B-NS3 protease fluorescence single point” (2024)
